Hits are enriched below; roughly 1.4% of the tested compounds scored in any of these assays.
a7 integrin act = qHTS for Activators of Integrin-Mediated Alleviation for Muscular Dystrophy. alpha7betagal myoblasts, beta-gal FDG fluorescence, 48 h. Potency, µM (series often up to 38.3 µM), most hits filed as activators. actives 0.064% (n = 350,000). AID 624291, 2012; also: nearly all actives have a fitted effect of over 60% in size
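Alpha7betagal+/- myoblasts (passage 13) were plated 16-24 hr, then exposed to compounds (1:260 dilution of DMSO stock) for 48 hours at 37C. After MPER lysis, β-galactosidase reporter activity was read as FDG fluorescence (ex 480/em 540) after 30 minutes.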
BRCA1 expr act = qHTS Assay to Identify Small Molecule Activators of BRCA1 Expression. MCF7-BRCA1-FFLuc reporter, luminescence, 48 h; response scale: scaled: vehicle 0%, 10 µM genistein 100%. Potency, µM (series often up to 46.1 µM), usual class: activators. actives 1.1% (n = 380,000). AID 624202, 2012; also: nearly all actives have a fitted effect of over 80% in size
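Reporter cells (MCF7, BRCA1 promoter-firefly luciferase) received library compounds across a concentration series for 48 h. End-point luminescence was measured and concentration-effect curves derived after normalization.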
IL2 activator = qHTS of IL-2 Activators; IL-2 activation reporter assay, cell-based qHTS; stimulated with anti-CD3/CD4/CD28 beads; in transgenic mouse T cells; activation, % (series mostly up to about 46 µM); actives 0.065% (n = 360,000); in the data active = activation above about 50%; inconclusive = mostly about 30% to 49%
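Readout: EGFP and DsRed signals by fluorescent plate cytometry. Unstimulated transgenic mouse T cells received compound 60 min before antibody-bead stimulation, then incubated 18 h at 37 degrees C.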
Nrf2 ARE act = qHTS of Nrf2 Activators. actives 0.31% (n = 410,000). AREc32 ARE-luciferase reporter (MCF7-derived line), luminescence, 24 h. Potency, µM (doses to about 46.1 µM), hits mostly activators; also: nearly all actives have a fitted effect of over 65% in size
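Cells of the AREc32 ARE-luciferase line are plated in OPTI-MEM containing 5% FBS and left overnight at 37 deg C. Compounds are pinned in, incubation continues 24 hr, and firefly luciferase signal is then measured.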
Chronic BCR inh = qHTS Assay to Find Inhibitors of Chronic Active B-Cell Receptor Signaling; ABC-DLBCL IkBa-CBG/CBR reporter, luminescence ratio, 4 h; Potency, µM (titrated, usually from 46.1 µM), most hits filed as inhibitors; actives 0.05% (n = 340,000); active = well fitted inhibition curve with a large enough effect in the signal ratio, with a control signal flat, not every such curve was filed as active; inconclusive = small, poorly fitted or top-dose-only effect, or effect the other way, or a change in a side signal; the % refers to the signal ratio
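Concentration-response series (up to 46 uM) were applied to TMD8 dual-reporter cells for 4 h at 37C with doxycycline. Green/red ratio, after filter-overlap correction, defined %Activity; red signal alone was normalised to basal cells and zero luminescence.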
N370S GC mod = qHTS Assay for Inhibitors and Activators of N370S glucocerebrosidase as a Potential Chaperone Treatment of Gaucher Disease; Potency, µM (doses to about 59.4 µM), most hits filed as inhibitors; AID 2101, 2009; N370S GC spleen homogenate, 4MU-glucoside fluorescence; actives 0.092% (n = 330,000); Lysosomal acid glucosylceramidase (Homo sapiens), P04062
Of the large screens only hits and unclear results are named; the others gave an inactive call. Unless noted, calls follow the shape of the dose curve; as a rule, active = well fitted curve in the direction sought with a large enough effect; inconclusive = small, poorly fitted or top-dose-only effect, or another doubt; inactive = no such curve, though single readings can be large; an effect the other way counts as inactive or inconclusive.

Cn1c2ccccc2c(=O)c2ccc(C#Cc3ccccn3)cc21	BRCA1 expr act 11µM
COc1cc2[nH]cc(C(=O)NCCc3ccccc3)c(=O)c2cc1OC	none
CCN(CC)C(=O)/C=C/c1ccccc1	none (no result: N370S GC mod)
CCCN(CC(=O)Nc1ccccc1C)C(=O)Cc1c(C)nc2ccccc2c1C	none (no result: N370S GC mod)
CS(=O)(=O)N1CCN(c2nc(-c3cccs3)nc3ccccc23)CC1	none (no result: a7 integrin act, IL2 activator, Nrf2 ARE act, Chronic BCR inh, N370S GC mod)
O=C(/C=C/C=C/c1ccccc1)c1ccco1	Nrf2 ARE act 11µM, Chronic BCR inh inconclusive
Cc1csc(NC(=O)CSc2nc(=O)n(CCN(C)C)c3c2CCCC3)n1	none
CC(C)(C)S(=O)(=O)N1C[C@@H]2CC/C=C\C/C(c3ccccc3)=C\2[C@H]1CCO	none (no result: Chronic BCR inh, N370S GC mod)
COc1cc2nc(NC(=O)c3ccc(S(=O)(=O)N4CCCC4)cc3)sc2cc1OC	Chronic BCR inh inconclusive (no result: a7 integrin act, IL2 activator, N370S GC mod)
COc1ccc(OC)c(/C=C/c2sc3ccccc3[n+]2C)c1	none (no result: a7 integrin act, IL2 activator, Nrf2 ARE act, Chronic BCR inh, N370S GC mod)
COc1ccc(NC(=O)CSc2nc(-c3ccccc3)cc(-c3cc(OC)c(OC)c(OC)c3)c2C#N)c(OC)c1	none (no result: a7 integrin act, BRCA1 expr act, IL2 activator, Chronic BCR inh, N370S GC mod)
COc1ccc(NC(=O)c2ccc3snnc3c2)cc1	BRCA1 expr act 6.3µM, Chronic BCR inh inconclusive
COc1ccc(C(CNC(=O)c2ccc(NS(=O)(=O)c3ccc(F)c(C)c3)cc2)N2CCOCC2)cc1 (centres undefined)	N370S GC mod 14µM
Cc1sc(NC(=O)c2ccc(F)cc2)c(CN2CCCCCC2)c1C	Nrf2 ARE act 13µM
CO[C@H]1COC(=O)[C@@H](CCSC)NC(=O)C/C=C\[C@@H](C)COC(=O)[C@@H](OCc2ccccc2)/C=C\[C@@H]1C	none (no result: a7 integrin act, BRCA1 expr act, IL2 activator, Nrf2 ARE act, Chronic BCR inh)
O=C(Cc1cccs1)NCCc1ccc(Cl)cc1	none
Cc1noc(C)c1S(=O)(=O)NC(=O)C1(C)CCN1C(=O)Cc1ccc(-c2ccccc2)cc1 (centres undefined)	none (no result: a7 integrin act, Chronic BCR inh, N370S GC mod)
COc1ccc(C(=O)Nn2cnc3ccccc3c2=O)c(OC)c1	BRCA1 expr act 8.9µM
O=C(/C=C/Nc1ccc(F)cc1F)c1ccco1	Nrf2 ARE act 6.3µM, Chronic BCR inh inconclusive
COC(=O)c1ccc2nc(-c3ccc(F)cc3)c(Cc3ccc(OC)cc3C)n2c1	none (no result: a7 integrin act, Chronic BCR inh, N370S GC mod)
CCSc1ncc(Cl)c(C(=O)Nc2ccc(S(=O)(=O)N3CCC(C)CC3)cc2)n1	none (no result: a7 integrin act, BRCA1 expr act, IL2 activator, Chronic BCR inh, N370S GC mod)
COC(=O)c1ccc2nc(-c3ccco3)c(Cc3ccc(C)cc3)n2c1	Nrf2 ARE act 11µM (no result: a7 integrin act, Chronic BCR inh, N370S GC mod)
CCOc1cc(/C=N/NC(=O)c2ccc(NC(=O)C3CC3)cc2)ccc1O	none
CSc1nsc(SC)c1C(=O)Nc1ccc(C(C)(C)C)cc1	Nrf2 ARE act 11µM
COc1ccc(-c2cnc(C(O)c3ccc(-c4ccccc4)cc3)[nH]2)cc1 (centres undefined)	none (no result: a7 integrin act, Chronic BCR inh, N370S GC mod)
O=C1CC(C(=O)Nc2ccc(Br)cc2)S/C(=N\N=C\c2ccco2)N1 (centres undefined)	Nrf2 ARE act 6.3µM
O=C(c1cc(-c2ccco2)on1)N1CCc2ccccc2C1	Nrf2 ARE act 14µM
COc1ccc(C2CC(c3ccc(C)o3)=NN2C(C)=O)cc1 (centres undefined)	BRCA1 expr act 6.3µM
O=C(CCSc1ccc(Br)cc1)c1ccc(O)cc1	Nrf2 ARE act 16µM, Chronic BCR inh inconclusive
COc1cccc(-c2nc(=S)c3c(o2)CCCC3)c1	BRCA1 expr act inconclusive, Nrf2 ARE act 11µM
CC(=O)Cc1nsc(Nc2ccc(F)cc2)n1	BRCA1 expr act inconclusive
Cc1ccc(NC(=O)CCn2nnc3ccccc32)c(C)c1	BRCA1 expr act inconclusive
CCOC(=O)Cn1c(=O)c(-c2cc(Br)ccc2N)nc2ccccc21	IL2 activator 151.8, Nrf2 ARE act inconclusive
CCC(=O)Oc1ccc2c(c1)O/C(=C\c1ccco1)C2=O	Nrf2 ARE act 7.9µM
O=[N+]([O-])c1ccc(-c2nc(=S)c3c(o2)CCCC3)cc1	none
N#Cc1c(SCc2c(Cl)cccc2Cl)nc(N)[nH]c1=S	none (no result: N370S GC mod)
CCN(CC)CCCNc1ccc2ncn3c4ccc(O)cc4c(=O)c1c23	IL2 activator 124 (no result: Chronic BCR inh, N370S GC mod)
COc1cccc2oc3ccc(C#CC4(N)CCCCC4)cc3c(=O)c12	BRCA1 expr act 7.9µM, Chronic BCR inh inconclusive
O=[N+]([O-])c1ccc(O/N=[N+](\[O-])N2CCCCC2)c([N+](=O)[O-])c1	none (no result: a7 integrin act, IL2 activator, Nrf2 ARE act, Chronic BCR inh, N370S GC mod)
OC(C[n+]1cccc(Br)c1)c1ccccc1 (centres undefined)	none (no result: a7 integrin act, IL2 activator, Nrf2 ARE act, Chronic BCR inh, N370S GC mod)
COc1cc(OC)c(OC)cc1/C=C1\Oc2cc(OS(C)(=O)=O)ccc2C1=O	Chronic BCR inh inconclusive
C=CCN(C(=O)C1=NN(C2CCS(=O)(=O)C2)C(=O)CC1)c1nc(-c2ccc([N+](=O)[O-])cc2)cs1 (centres undefined)	BRCA1 expr act 5µM
COc1ccc(C(=O)Nc2ccc3ccccc3c2)cc1OC	BRCA1 expr act 5.6µM, Chronic BCR inh inconclusive
CCOc1cc(/C=N/NC(=O)Nc2ccccc2)ccc1O	BRCA1 expr act 11µM, Chronic BCR inh inconclusive
CSc1ccc(CCNC(=O)NCc2noc3ccccc23)cc1	none (no result: a7 integrin act, BRCA1 expr act, IL2 activator, Chronic BCR inh, N370S GC mod)
COc1ccc([N+](=O)[O-])cc1C1NN=C(c2ccccc2O)S1 (centres undefined)	Nrf2 ARE act 4.47µM, Chronic BCR inh inconclusive
COc1ccsc1NC(=O)OCc1ccc(Cl)cc1	BRCA1 expr act 13µM
O=C(Nc1nc(-c2ccccc2)cs1)c1ccco1	BRCA1 expr act 7.1µM, Nrf2 ARE act 14µM, Chronic BCR inh inconclusive
CCCN1CCN(S(=O)(=O)c2ccc3c(c2)CCC(=O)N3)CC1	none (no result: N370S GC mod)
COc1ccc(C)cc1Nc1n[n+](-c2ccccc2)c(-c2cc([N+](=O)[O-])cc(OC)c2O)s1	IL2 activator 180
CCOc1nc(C#N)nc(N(c2ccccc2)c2ccccc2)n1	none (no result: a7 integrin act, IL2 activator, Nrf2 ARE act, Chronic BCR inh, N370S GC mod)
O=C(O)c1cccc(-c2csc(C(O)c3ccccc3)n2)c1 (centres undefined)	none (no result: a7 integrin act, Chronic BCR inh, N370S GC mod)
COC(=O)c1ccc2nc(-c3ccco3)c(Cc3ccc(OC)cc3C)n2c1	Nrf2 ARE act 11µM (no result: a7 integrin act, Chronic BCR inh, N370S GC mod)
Cc1ccc(/C(N)=N/OC(=O)Cc2cccs2)cc1	BRCA1 expr act 11µM, Chronic BCR inh inconclusive
CC(=O)NC(Cc1ccc([N+](=O)[O-])cc1)C(=O)NCC(N)C(=O)c1ccccc1 (centres undefined)	none (no result: a7 integrin act, IL2 activator, Nrf2 ARE act, Chronic BCR inh, N370S GC mod)
CCOC(=O)C(C)NC(=O)C1CCN(c2ncnc3c2nc2n3CCCCC2)CC1 (centres undefined)	none (no result: a7 integrin act, BRCA1 expr act, IL2 activator, Chronic BCR inh, N370S GC mod)
CCOC(=O)c1nnc2cc(-c3ccccc3)nn2c1C	BRCA1 expr act 6.3µM, Nrf2 ARE act inconclusive
